# From PubChem BioAssay (NCI)
# About 83,000 compounds went through this panel and 20% of them were active in at least one assay; those are over-represented in the sample as a whole.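 Negative percent growth values reflect cell death: -40 means 40% of the cells present at the start died, and -100 means all died.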 A number with no mark means an inactive call. Calls of active or inactive are those of the source. Rule for the calls: active = growth percent below 10; inactive = the rest.
# Tested on: HL-60(TB) leukemia
# Test: NCI-60 one-dose screen, 48 h (100 = growth as untreated, 0 = no growth, -100 = all killed)
# Details: 10 µM unless noted
row,SMILES,growth
1,Brc1ccc(-c2cnc3nonc3n2)cc1,19.6%
2,O=C1CCn2c1c(O)c1ccccc1c2=O,110%
3,CC(=O)Nc1ccc(S(=O)(=O)n2ccc(-c3ccc4c(c3)CCC(C)(C)O4)n2)cc1,91.9%
4,NC(=O)c1cnc(Nc2cccc(N)c2)nc1NCCCNC(=O)C1CCC1,55.2%
5,COc1cc(C2=N/C(=C\c3cc4ccccc4nc3Oc3ccccc3)C(=O)N2C(=N)N)cc(OC)c1OC,77.2%
6,CC(C)(C)c1cc(C[P+](c2ccc(Cl)cc2)(c2ccc(Cl)cc2)c2ccc(Cl)cc2)cc(C(C)(C)C)c1O,3.1% (active)
7,CCCCCCCCCCCCCCCC(=O)OC[C@@]1(O)C[C@@]23CC[C@@H]4C(C)(C)CCC[C@@]4(C)[C@@H]2CC[C@H]1C3,73.3%
8,Cc1ccccc1NC(=O)Cc1csc2[n+]1C(=O)/C(=C/c1ccc([N+](=O)[O-])cc1)S2,103%
9,OC[C@H]1OC([S-])[C@H](O)[C@@H](O)[C@@H]1O.[Au+] (stereo not given in full),95.1%
10,O=C1NC(=O)C(c2ccccc2)O1 (stereo not given),99.5%
11,O=C(N=Nc1c(O)[nH]c2ccccc12)Nc1ccc(Cl)cc1,38.9%
12,O=C(/C=C/c1ccco1)Nc1ncc(Cc2ccc(F)cc2)s1,-41.6% (active)
13,O=C(Nc1nc2ccccc2s1)Nc1ccc([N+](=O)[O-])cc1Cl,78.8%
14,Cc1cc(N2CCN(C)CC2)nc(NC2CCCC(Nc3ccnc4cc(Cl)ccc34)C2)n1 (stereo not given),-64.9% (active)
15,COc1cc(C2CC(c3ccccc3)=NN2C(C)=O)cc(OC)c1OC (stereo not given),14.2%
16,CC(C)(C)Nc1c(-c2c3ccccc3cc3ccccc23)nc2ccccn12,74.4%
17,CCCC(C)c1cc(Cc2cc(Cl)cc(Cl)c2O)c(O)c(Cc2cc(Cl)cc(Cl)c2O)c1 (stereo not given),4.98% (active)
18,O=P([O-])(O)OP(=O)([O-])O.[NH-][C@H]1CCCC[C@@H]1[NH-].[OH-].[OH-].[Pt+4],111%
19,NNC(=O)c1ccc(-n2nc(-c3ccccc3)c3ccccc32)cc1,93%
20,CCSCC1CC(O)(c2ccccc2)CC(c2ccc(F)cc2)O1 (stereo not given),-31.9% (active)

row,SMILES,growth
1,C=C(c1ccc(OC)c(/C=C/C(=O)c2ccc3c(c2)OCO3)c1)c1cc(OC)c(OC)c(OC)c1,10.3%
2,CN(C)CCN=c1nc2c(c(N)n1-c1ccccc1)c(=S)n(-c1ccccc1)c(=S)n2-c1ccccc1,36.6%
3,CCCCOCC(=O)NC(NP(=O)(N(C)C)N(C)C)C(Cl)(Cl)Cl (stereo not given),100%
4,COc1ccc(C2CC(c3ccc4c(c3)OCO4)=NN2C=O)cc1 (stereo not given),106%
5,Cc1nc2ccccc2c(/C=C/c2ccc(F)cc2)c1C(N)=O,81.1%
6,Nc1nn2cc(-c3ccc(Cl)s3)nc2c2ccccc12,54.7%
7,CCOc1ccccc1-n1c(CN2CCN(C(=O)COc3ccc(CNCCCCCCN4C5CCCC4CC(OC(=O)Nc4cc(C)ccc4OC)C5)cc3)CC2)nc2ccccc2c1=O (stereo not given),-76% (active)
8,CCCNS(=O)(=O)c1ccc(Cl)cc1,105%
9,CCc1nn(Cc2ccccc2)c2nc(C)c(CCc3ccccc3)c(Cl)c12,82.7%
10,COc1cc(N2C(=O)c3nccnc3C2=O)cc(OC)c1OC,90.3%
11,NC(=S)N/N=C\c1nccc2c(C(F)(F)F)cccc12,-24.8% (active)
12,Cn1ccnc1C(=O)/C=C/c1ccccc1,8.05% (active)
13,C#CCC1(c2ccc(F)c(F)c2)NS(=O)(=O)c2ccccc21 (stereo not given),89.2%
14,N#Cc1c(-c2ccc(Cl)cc2)nc(NN=Cc2cccc(Cl)c2)nc1N1CCOCC1,71.5%
15,C=C(C)[C@@H]1CC[C@]2(C(=O)NCCNCCNCCN)CC[C@]3(C)[C@H](CC[C@@H]4[C@@]5(C)CC[C@H](O)C(C)(C)[C@@H]5CC[C@]43C)[C@@H]12,-24% [100 µM] (active)
16,O=C1Nc2cc(-c3ccc(NC(=O)c4ccccc4)cc3)ccc2/C1=C/c1ccc[nH]1,99.2%
17,COc1ccc(/C=C(/C(=O)n2cnnn2)c2cc(OC)c(OC)c(OC)c2)cc1,4.64% (active)
18,O=C1/C=C/[C@@H](O)[C@@H]2C[C@@H](O)C[C@H]2/C=C/CCC[C@@H](O)CCO1,123%
19,Cc1ccc(S(=O)(=O)CCCl)cc1,91.7%
20,CN(C)/C(N)=N/N=C(\c1ccccc1)c1ccccn1,98.5%
